{
  "source": "PubChem BioAssay (NCI)",
  "note": "This is part of a sample that, as a whole, favours compounds with a hit. Of some 79,000 tested, about 15% had one in any assay. Calls of active or inactive are those of the source. No stated cut-off is given here; in the data, active means growth inhibition above about 70%; inactive means the rest.",
  "data": [
    {"assay": "NCI Yeast Anticancer Drug Screen. Data for the cln2 rad14 strain (AID 165);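 further: 0% = growth equal to vehicle treated cultures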", "settings": "S. cerevisiae cln2 rad14 strain, at 5.0 µM (retest, dose inferred, filed as 0.5), active compounds read high", "in_short": "(§1)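 Yeast strain cln2 rad14, bearing defects in cell cycle control and DNA repair, serves as the test system; values reflect growth inhibition compared with vehicle.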", "values": [
      {"smiles": "CCCC(O)CNCc1ccc(N(C)C)cc1", "note": "(stereo not drawn)", "growth inhibition": "6% (inactive)"},
      {"smiles": "CC(=O)Nc1nnc(-c2coc3ccccc3c2=O)s1", "growth inhibition": "9% (inactive)"},
      {"smiles": "COc1ccc(CSC(=S)Nc2ccc(Cl)c(C(F)(F)F)c2)cc1", "growth inhibition": "44% (inactive)"},
      {"smiles": "CC(=O)Sc1ccc(Br)cc1", "growth inhibition": "-1% (inactive)"},
      {"smiles": "O=C(CNc1cccc(Cl)c1)Nn1c(-c2ccccc2)nc2ccccc2c1=O", "growth inhibition": "16% (inactive)"},
      {"smiles": "Cc1ccc(S(=O)(=O)c2cc(O)c(O)c3ccc(Br)cc23)cc1", "growth inhibition": "-1% (inactive)"},
      {"smiles": "Fc1cccc2c1cc1ccc3cccc4ccc2c1c34", "growth inhibition": "-3% (inactive)"},
      {"smiles": "COC1=C(/C(=N/Nc2ccc([N+](=O)[O-])cc2[N+](=O)[O-])c2ccccc2)COC1=O", "growth inhibition": "4% (inactive)"},
      {"smiles": "CCOC(=O)c1cnccc1CC1(C#N)c2ccccc2C=CN1C(=O)c1ccccc1", "note": "(stereo not drawn)", "growth inhibition": "-7% (inactive)"},
      {"smiles": "CCCCNc1ccc(-c2c(N)nc(N)nc2CC)cc1[N+](=O)[O-]", "growth inhibition": "-34% (inactive)"},
      {"smiles": "O=C(NC1CCN(Cc2ccccc2)CC1)c1cccc(I)c1", "growth inhibition": "84% (active)"},
      {"smiles": "O/N=C1/CC2CCCc3ccc4cccc1c4c32", "note": "(stereo not drawn)", "growth inhibition": "-24% (inactive)"},
      {"smiles": "CC(C)c1cc(O)c2c(c1O)C1CC3C(C)(C)CCC[C@]23C(=O)O1", "note": "(stereo partly drawn)", "growth inhibition": "4% (inactive)"}
    ]},
    {"assay": "NCI Yeast Anticancer Drug Screen. Data for the cln2 rad14 strain (AID 165);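 further: 0% = growth equal to vehicle treated cultures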", "settings": "S. cerevisiae cln2 rad14 strain, at 50.0 µM (retest, dose inferred, filed as 5.0), active compounds read high", "in_short": "as §1", "values": [
      {"smiles": "Oc1ccccc1N=CC1CCCCC1", "growth inhibition": "-31% (inactive)"},
      {"smiles": "CC(O[Si](c1ccccc1)(c1ccccc1)C(C)(C)C)[C@H](NC(=O)OC(C)(C)C)C(=O)O[Si](c1ccccc1)(c1ccccc1)C(C)(C)C", "note": "(stereo partly drawn)", "growth inhibition": "99% (active)"},
      {"smiles": "Cn1c(=O)c2c3oc(=O)cc(O)c3c(=O)n3c4ccccc4n(c1=O)c23", "growth inhibition": "45% (inactive)"},
      {"smiles": "CCCCCCCCCCCCCCC(O)C(=O)O", "note": "(stereo not drawn)", "growth inhibition": "-42% (inactive)"},
      {"smiles": "O=[N+]([O-])c1cc(I)cc(/C=N/NS(=O)(=O)c2ccc(F)cc2)c1O", "growth inhibition": "15% (inactive)"},
      {"smiles": "CCC/C=C1/OC(=O)C2=C[C@H]3CC[C@]21[C@]1(OC(=O)C2=C1CCC=C2)[C@H]3CCC", "growth inhibition": "96% (active)"},
      {"smiles": "C=C(CC)C[C@@H]1C[C@]2(C(=O)OC)c3[nH]c4ccccc4c3CCN2C1=O", "growth inhibition": "77% (active)"},
      {"smiles": "Cc1ccc(N2C(=O)C(Cl)=C(Cl)C2=O)cc1", "growth inhibition": "99% (active)"},
      {"smiles": "COc1cc2c(cc1O)CCCCC2", "growth inhibition": "-7% (inactive)"},
      {"smiles": "CC(C)Cc1cc(O)cc2ccccc12", "growth inhibition": "97% (active)"},
      {"smiles": "CCN(CC)Cc1cc(Nc2c3ccccc3nc3c4ccccc4n(C)c23)ccc1O", "growth inhibition": "0% (inactive)"},
      {"smiles": "CC(=O)Nc1ccc(-c2csc(Nc3ccnc4cc(Cl)ccc34)n2)cc1", "growth inhibition": "4% (inactive)"},
      {"smiles": "NNc1ccccc1F", "growth inhibition": "65% (inactive)"},
      {"smiles": "O=C(O)C1(Cc2ccc3c(c2)CCC3)Cc2ccccc2C1=O", "note": "(stereo not drawn)", "growth inhibition": "3% (inactive)"},
      {"smiles": "c1cc2cc(Cc3ccc4[nH]ccc4c3)ccc2[nH]1", "growth inhibition": "10% (inactive)"},
      {"smiles": "COc1cc(C(c2cc3c(cc2O)OCO3)N2CCOCC2)ccc1O", "note": "(stereo not drawn)", "growth inhibition": "3% (inactive)"},
      {"smiles": "Cc1c(N)nc(C2CC(=O)N2CC(N)C(N)=O)nc1C(=O)NC(C(=O)NC(C)C(O)C(C)C(=O)NC(C(=O)NCCc1nc(-c2nc(C(=O)NCCNCC(C)O)cs2)cs1)C(C)O)C(OC1OC(CO)C(O)C(O)C1OC1OC(CO)C(O)C(OC(N)=O)C1O)c1cnc[nH]1", "note": "(stereo not drawn)", "growth inhibition": "92% (active)"},
      {"smiles": "Cc1[nH]nc(C(=O)N(C)C)c1N=NN(C)C", "growth inhibition": "78% (active)"},
      {"smiles": "CSc1c(S(C)=O)c2ccccc2n1C", "note": "(stereo not drawn)", "growth inhibition": "17% (inactive)"},
      {"smiles": "CN(C)c1ccc(C=Nc2cnc3ccccc3c2)cc1", "growth inhibition": "-14% (inactive)"},
      {"smiles": "CCCCCCCCCCCCCCCc1nc(SCC(=O)O)n[nH]1", "growth inhibition": "40% (inactive)"},
      {"smiles": "Cc1ccc(S(=O)(=O)Oc2c([N+](=O)[O-])cc(C)cc2[N+](=O)[O-])cc1", "growth inhibition": "17% (inactive)"},
      {"smiles": "CCOC(=O)c1c(Cl)nnc(-c2ccccc2)c1-c1ccccc1", "growth inhibition": "97% (active)"},
      {"smiles": "Cc1cc(O)c(C=NC(=S)C(N)=S)c(=O)o1", "growth inhibition": "22% (inactive)"},
      {"smiles": "C/C(=N\\NC(=S)NC(C)(C)C)c1ccccn1", "growth inhibition": "99% (active)"},
      {"smiles": "S=C(Nc1ccc(Br)c(Cl)c1)SCc1ccc2c(c1)OCO2", "growth inhibition": "98% (active)"},
      {"smiles": "CC(=O)Nc1ccc(S(=O)(=O)N/N=C/c2cc(I)cc([N+](=O)[O-])c2O)cc1", "growth inhibition": "35% (inactive)"},
      {"smiles": "CCCC(O)CNCc1ccc(N(C)C)cc1", "note": "(stereo not drawn)", "growth inhibition": "3% (inactive)"},
      {"smiles": "CC(=O)Nc1nnc(-c2coc3ccccc3c2=O)s1", "growth inhibition": "1% (inactive)"},
      {"smiles": "COc1ccc(CSC(=S)Nc2ccc(Cl)c(C(F)(F)F)c2)cc1", "growth inhibition": "38% (inactive)"},
      {"smiles": "CC(=O)Sc1ccc(Br)cc1", "growth inhibition": "40% (inactive)"},
      {"smiles": "O=C(CNc1cccc(Cl)c1)Nn1c(-c2ccccc2)nc2ccccc2c1=O", "growth inhibition": "74% (active)"},
      {"smiles": "Cc1ccc(S(=O)(=O)c2cc(O)c(O)c3ccc(Br)cc23)cc1", "growth inhibition": "97% (active)"},
      {"smiles": "Fc1cccc2c1cc1ccc3cccc4ccc2c1c34", "growth inhibition": "-4% (inactive)"},
      {"smiles": "COC1=C(/C(=N/Nc2ccc([N+](=O)[O-])cc2[N+](=O)[O-])c2ccccc2)COC1=O", "growth inhibition": "15% (inactive)"},
      {"smiles": "CCOC(=O)c1cnccc1CC1(C#N)c2ccccc2C=CN1C(=O)c1ccccc1", "note": "(stereo not drawn)", "growth inhibition": "68% (inactive)"},
      {"smiles": "CCCCNc1ccc(-c2c(N)nc(N)nc2CC)cc1[N+](=O)[O-]", "growth inhibition": "8% (inactive)"},
      {"smiles": "O=C(NC1CCN(Cc2ccccc2)CC1)c1cccc(I)c1", "growth inhibition": "88% (active)"},
      {"smiles": "O/N=C1/CC2CCCc3ccc4cccc1c4c32", "note": "(stereo not drawn)", "growth inhibition": "-20% (inactive)"},
      {"smiles": "CC(C)c1cc(O)c2c(c1O)C1CC3C(C)(C)CCC[C@]23C(=O)O1", "note": "(stereo partly drawn)", "growth inhibition": "61% (inactive)"}
    ]}
  ]
}
